Compound activity from PubChem.
PAFAH1B2 inh: PAFAH1B2 enzyme inhibitors, primary screen, biochemical, fluorescence polarization, human; Platelet-activating factor acetylhydrolase IB subunit alpha2 (Homo sapiens), P68402; AID 492953, 2010; recombinant PAFAH1B2, FP-rhodamine activity probe; hit rate 1.2% among 340,000; inhibition, % at 3.39 µM;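 active = inhibition above the mean of all tested compounds plus 3 SD, cut at about 24% in these data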
PAFAH1B3 inh: PAFAH1B3 enzyme inhibitors, primary screen, biochemical, fluorescence polarization, human | Platelet-activating factor acetylhydrolase IB subunit alpha1 (Homo sapiens), Q15102 | recombinant PAFAH1B3, FP-rhodamine probe | inhibition, % at 3.39 µM | hit rate 0.28% among 340,000;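 active = inhibition above the screen-wide average of all tested compounds plus 3 SD, cut at about 25% in these data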
Target sequence (Q15102 whole entry, looked up): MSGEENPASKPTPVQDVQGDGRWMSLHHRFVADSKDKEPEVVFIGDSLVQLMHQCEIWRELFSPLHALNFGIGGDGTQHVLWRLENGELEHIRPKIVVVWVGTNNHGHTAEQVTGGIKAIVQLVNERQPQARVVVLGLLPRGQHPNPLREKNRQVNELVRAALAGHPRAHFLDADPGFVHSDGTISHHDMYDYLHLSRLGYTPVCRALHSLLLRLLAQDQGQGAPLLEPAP
LYPLA1 counter: LYPLA1 inhibitors, primary screen, counter-screen for PME1 inhibitor project, biochemical, fluorescence polarization, FP-Rh probe ABPP; Acyl-protein thioesterase 1 (Homo sapiens), O75608; recombinant LYPLA1; inhibition, % at 5.9 µM; hit rate 0.16% among 320,000;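 active = inhibition above the mean of all tested compounds plus 3 SD, set per campaign, cut at about 14% in these data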;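 also: inhibitors block serine hydrolase probe labeling of LYPLA1 so polarization falls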
Target sequence (O75608 whole entry, looked up): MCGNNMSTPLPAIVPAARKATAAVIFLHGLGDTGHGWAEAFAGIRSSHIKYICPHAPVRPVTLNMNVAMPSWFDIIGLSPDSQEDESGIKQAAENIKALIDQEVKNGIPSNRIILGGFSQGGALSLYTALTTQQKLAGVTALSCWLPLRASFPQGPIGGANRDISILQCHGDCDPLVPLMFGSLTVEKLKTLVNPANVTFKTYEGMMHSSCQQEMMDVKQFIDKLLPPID
LYPLA2 inh: LYPLA2 inhibitors, primary screen, counter-screen for PME1 inhibitor project, biochemical, fluorescence polarization, FP-Rh probe ABPP. inhibition, % at 5.9 µM. recombinant LYPLA2. AID 2177, 2009. hit rate 0.38% among 320,000;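 active = inhibition above the screen-wide mean plus 3 SD, limit set per campaign, cut at about 26% in these data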
Target sequence (O95372 whole entry, looked up): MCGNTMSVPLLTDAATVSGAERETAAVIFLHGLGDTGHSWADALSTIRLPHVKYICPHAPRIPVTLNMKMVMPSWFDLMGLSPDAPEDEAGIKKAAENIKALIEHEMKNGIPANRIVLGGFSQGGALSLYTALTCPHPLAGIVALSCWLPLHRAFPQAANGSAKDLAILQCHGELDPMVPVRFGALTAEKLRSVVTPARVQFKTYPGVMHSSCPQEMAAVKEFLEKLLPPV
pPAFAH FP inh: pPAFAH enzyme inhibitors, primary screen, biochemical, fluorescence polarization, human | Platelet-activating factor acetylhydrolase (Homo sapiens), Q13093 | recombinant pPAFAH, FP-rhodamine probe fluorescence polarization | inhibition, % at 3.39 µM | hit rate 1.5% among 330,000;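 active = inhibition above the mean inhibition across the screen plus 3 SD, cut at about 25% in these data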;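 also: inhibitors block binding of the rhodamine activity-based probe so polarization drops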
PAFAH2 FP inh: PAFAH2 enzyme inhibitors, primary screen, biochemical, fluorescence polarization, human | AID 492956, 2010 | hit rate 0.99% among 340,000 | recombinant PAFAH2, FP-rhodamine activity probe | inhibition, % at 3.39 µM;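 active = inhibition above the mean over all tested compounds plus 3 SD, cut at about 30% in these data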;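 also: inhibitors block probe labeling of enzyme so polarization drops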
Each line names hits and unclear results; the compound was inactive in the other large screens. This is a sample that favours compounds with a hit; in the whole collection about 2.9% have one here.

COc1ccc(CCNC(=O)Cn2cnc3ccccc3c2=O)cc1OC	none
Cc1c(NC(=O)/C(C#N)=C/c2ccc(-c3ccccc3Cl)o2)c(=O)n(-c2ccccc2)n1C	pPAFAH FP inh 27.4
CCc1cccc2c(/C=N/NC(=O)c3cccc(S(=O)(=O)Nc4ccccc4Cl)c3)c[nH]c12	PAFAH1B2 inh 26, PAFAH1B3 inh 31, pPAFAH FP inh 27
COc1ccc(OCCNS(=O)(=O)c2cccc([N+](=O)[O-])c2)cc1	none
COC(=O)C1=C(CSc2nc3c(cc2C#N)CN(C)CC3)OC(N)=C(C#N)C1c1ccc(F)cc1 (stereo unspecified)	pPAFAH FP inh 26
CC(C)(C)C(=O)NC(=S)Nc1cc(C(F)(F)F)ccc1N1CCOCC1	pPAFAH FP inh 33
COc1ccc(-n2ncc3c2CC(C)(C)CC3NC(=O)C2=CC(=O)CC(C)(C)O2)cc1 (stereo unspecified)	none
O=C(O)c1cc(-c2ccc(/C=C3\NC(=O)N(c4ccccc4)C3=O)o2)ccc1Cl	none
c1ccc(OCc2nn3c(Cn4nnc5ccccc54)nnc3s2)cc1	PAFAH1B2 inh 24.4
O=C(Nc1cccnc1)c1ccc(S(=O)(=O)c2ccc(Cl)cc2)cc1	PAFAH1B2 inh 27
CCS(=O)(=O)N1Cc2ccccc2CC1C(=O)Nc1nnc(SCc2ccc(F)cc2)s1 (stereo unspecified)	pPAFAH FP inh 25.2
O=C(C[C@H]1C/C=C\CC[C@H](Cc2ccc(F)cc2)C(=O)O[C@@H](c2ccccc2)CNC1=O)N[C@@H](CO)Cc1ccccc1	PAFAH1B2 inh 25.2 (no result: LYPLA1 counter, LYPLA2 inh)
O=C(c1ccc(=O)[nH]n1)N1CCN(S(=O)(=O)c2cccc(F)c2)CC1	PAFAH1B3 inh 33.9, PAFAH2 FP inh 33.6 (no result: LYPLA1 counter, LYPLA2 inh, pPAFAH FP inh)
Cc1ccsc1C(=O)OCC(=O)Nc1ccc(Cl)cc1C(F)(F)F	pPAFAH FP inh 32.6, PAFAH2 FP inh 51.1
Cc1c(S(=O)(=O)Nc2ccc3c(c2)OCCO3)cnn1C	none
COc1c(-c2ccc(O)cc2)oc2cc(O)cc(O)c2c1=O	none
CCCC(=O)OCCNc1cc(Sc2nc3ccccc3[nH]2)c2nonc2c1[N+](=O)[O-]	none
Cc1ccc(C(C)C)c(OCCCCN2CCNCC2)c1	none
O=C(NC1CCCCC1)c1nn2c(C(F)(F)F)cc(-c3ccco3)nc2c1Br	none
COc1ccc(S(=O)(=O)N2CCCC2)cc1C(=O)O	none
CC(OCC(O)CN(C)Cc1nc2ccccc2c(=O)[nH]1)c1ccc(Cl)cc1 (stereo unspecified)	PAFAH1B2 inh 28
COc1ccc(CC(=O)OCC(=O)Nc2ccc(Br)cc2)cc1	none
CC(C)c1ccc(NC2CCCN(C(=O)c3ccco3)C2)cc1 (stereo unspecified)	none
CCn1nc(C)cc1C(=O)N1CCCC(C(=O)c2ccc(Oc3ccccc3)cc2)C1 (stereo unspecified)	none
O=C(NNS(=O)(=O)c1ccc2ccccc2c1)c1cc(-c2ccccn2)nc2ccccc12	PAFAH1B2 inh 26.0
Oc1ccc(C23CC4CC(CC(C4)C2)C3)cc1O	PAFAH1B2 inh 61.1
CC(C)N(C(=O)CO/N=C/c1cccc([N+](=O)[O-])c1)C(C)C	none
O=C(COC(=O)c1ccccc1Br)Nc1cc(S(=O)(=O)N2CCOCC2)ccc1N1CCCC1	none
CCOC(=O)CNC(=O)Cc1ccc(Cl)cc1	none
CCn1c(SCc2cccnc2)nc2c1c(=O)n(C)c(=O)n2C	none
O=C(Nc1ccc(N2CCOCC2)cc1)C1(c2ccc(Cl)cc2)CCC1	PAFAH1B2 inh 80.1
CCOC(=O)/C(C#N)=C/c1cn(CCC(=O)O)nc1-c1ccc(F)cc1	none
CCOc1cc(C(=O)OCc2cccc(OC)c2OC)ccc1OCC(=O)N1CCOCC1	pPAFAH FP inh 32.5
Cc1cccc(NC(=O)/C(=C\c2ccc([N+](=O)[O-])o2)NC(=O)c2ccc(Cl)cc2)c1	none
COCCCNC(=O)CSc1ccsc1[N+](=O)[O-]	none
Cc1ccc(S(=O)(=O)NC2(C(F)(F)F)NC(=O)N(c3ccccc3F)C2=O)cc1 (stereo unspecified)	none
CCOC(=O)Cc1cc(=O)n2[nH]c(-c3ccc(C)cc3)cc2n1	pPAFAH FP inh 34
O=C(Nn1cnnc1)c1cc(-c2ccccn2)nc2ccccc12	none
O=C(Nc1ccccc1-c1ccccc1)c1ccccc1	none
Cc1ccc(SCC2(O)CCN(C(=O)c3ccc(Cl)cc3)CC2)cc1	pPAFAH FP inh 28
Nc1c(C(=O)N2CCOCC2)oc2ccccc12	none
O=c1c2ccccc2nc(N/N=C/c2c(O)ccc3ccccc23)n1O	pPAFAH FP inh 34.0
O=C(NCc1ccco1)c1nc(-c2ccc(F)cc2)no1	none
Cc1cccc(C(=O)OCC(=O)N2CCN(C(=O)c3ccco3)CC2)c1O	none (no result: LYPLA1 counter, LYPLA2 inh)
CCN(CC)CCCn1c2c(c(SCC(=O)Nc3cccc4ccccc34)nc1=O)CCC2	PAFAH1B2 inh 33.9, PAFAH1B3 inh 35.7, PAFAH2 FP inh 32.1
O=c1c2ccccc2ncn1CCOCCOc1ccc([N+](=O)[O-])cc1	none
COc1ccc(S(=O)(=O)NNC(=O)C23CC4CC(CC(C4)C2)C3)cc1	none (no result: LYPLA1 counter, LYPLA2 inh, pPAFAH FP inh)
O=Nc1c(O)[nH]c2ccc(Cl)c(Cl)c12	PAFAH1B2 inh 28, PAFAH1B3 inh 43, PAFAH2 FP inh 31 (no result: LYPLA1 counter, LYPLA2 inh, pPAFAH FP inh)
Cn1c(=O)c2c(ncn2CC(O)CNc2ccc(Cl)cc2)n(C)c1=O (stereo unspecified)	none
Nc1nnc(CC(=O)N/N=C/c2cc([N+](=O)[O-])cc(Br)c2O)s1	PAFAH1B2 inh 25, pPAFAH FP inh 28
c1ccc(Cc2nn3c(Cn4nnc5ccccc54)nnc3s2)cc1	none
COc1cccc(C(=O)O/N=C(\N)c2ccccn2)c1	none
COC(=O)[C@@]1(C)[C@H]2C(=O)N(C)C(=O)[C@H]2[C@H]2CN=C(SCc3ccc(C#N)cc3)N21	none (no result: LYPLA1 counter, LYPLA2 inh)
O=c1ccc(NS(=O)(=O)c2ccccc2)cn1Cc1ccc(Cl)c(Cl)c1	pPAFAH FP inh 25.8
COCCn1c(=O)c2c(nc3n2CCCN3Cc2ccccc2)n(C)c1=O	none
CCn1ncc(Br)c1C(=O)Nc1nccs1	none
Cc1ccc(S(=O)(=O)c2nc(S(=O)(=O)c3ccccc3)sc2N2CCN(C)CC2)cc1	pPAFAH FP inh 31.2
Cc1cccc(CSc2nc3sc(C)c(C)c3c(=O)n2Cc2ccco2)c1	none
Cc1c(C(=O)N2CCCCC2)c(S(=O)(=O)N2CCN(c3ccc(Cl)cc3)CC2)c(C)n1C	pPAFAH FP inh 25
CC(C)CSc1nc2c(=O)[nH][nH]c(=O)c2n1Cc1ccccc1	pPAFAH FP inh 29.6
COCCCNC(=O)C(=O)NC1CCCCC1C (stereo unspecified)	pPAFAH FP inh 25.9
Cc1cccc(N2CCN(C(=O)NC(C)c3ccc(F)c(F)c3)CC2)c1C (stereo unspecified)	none
CC(C)CNC(=O)c1cccc(NC(=O)CSc2ccc(Cl)cc2)c1	PAFAH1B2 inh 30
Cc1ccc(-c2csc3ncnc(Nc4ccc(N5CCOCC5)cc4)c23)cc1	pPAFAH FP inh 30
